# Screening data: PubChem, National Center for Advancing Translational Sciences (NCATS)
# Caspase-7 inhib: qHTS Assay for Allosteric/Competitive Inhibitors of Caspase-7; recombinant caspase-7, Ac-DEVD-AFC fluorescence rate; Potency, µM (titrated, usually from 57.5 µM), without a hit: top-dose activity change, negative = inhibition, actives largely listed as inhibitors; hit rate 0.02% among 75,000; active = well fitted inhibition curve with a large enough effect in the main read-out, with a control signal flat, not every such curve was filed as active; inconclusive = small, poorly fitted or top-dose-only effect, or a change in a side signal; also: % of control where 0% means no effect
# IkB sig inh: IkB Signaling; ABC-DLBCL IkBa-CBG/CBR dual luciferase ratio, 4 h; response scale: scaled: untreated 0%, proteasome inhibitor 100%; Potency, µM (highest dose often 57.1 µM), without a hit: at the highest dose IkBa stabilization activation; hit rate 0.04% among 110,000; AID 445, 2006; active = well fitted curve in the direction sought with a large enough effect in the signal ratio, not every such curve was filed as active; inconclusive = small, poorly fitted or top-dose-only effect, or a change in a side signal; the % refers to the signal ratio;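 also: the direction sought is a rising ratio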
#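 In this assay, an IκBα–CBG68 fusion accumulates when IKK-driven degradation is blocked; native CBR normalizes for cell number. OCI-Ly3 cells were treated 4 h with compound and doxycycline, then green and red light read after Chroma-Glo addition.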
# p53ts 32C tox: qHTS Screen for Compounds that Selectively Target Cancer Cells with p53 Mutations: Cytotoxicity of p53ts Cells at the Permissive Temperature | hit rate 0.93% among 130,000 | H1299-p53A138V at 32C, ATP luminescence viability, 24 h | Potency, µM (top dose mostly 46.1 µM), for inactives: at the highest dose activity change, negative = cytotoxicity, hits mostly cytotoxic;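 also: 0% = DMSO and -100% = full killing by reference compound; nearly all actives have a fitted effect of over 55% in size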
#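 ATP-content luminescence (ATPlite) read-out after 24 h compound exposure at 32C in H1299-p53A138V cells (600/well). Tested up to 46 uM. Normalized to DMSO (0%) and 100 uM tamoxifen (100% killing); Hill-fit AC50.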
# p53ts 39C kill: qHTS Screen for Compounds that Selectively Target Cancer Cells with p53 Mutations: Cytotoxicity of p53ts Cells at the Nonpermissive Temperature. H1299-p53A138V viability at 39C, ATP luminescence, 24 h. Potency, µM (doses to about 46.1 µM), for the others: at the top dose activity change, negative = cell killing, actives largely listed as cytotoxic. hit rate 1.5% among 130,000. AID 902, 2007; also: % is scaled to controls: 0 for no effect and ±100 for the full control effect; nearly all actives have a fitted effect of over 55% in size
# FLuc inh: qHTS Assay for Inhibitors of Firefly Luciferase | purified firefly luciferase, luminescence, 8 min | Potency, µM (series often up to 57.1 µM), without a hit: top-dose activity change, negative = inhibition, most hits filed as inhibitors | hit rate 2.2% among 72,000; also: % is scaled to controls: 0 for no effect and ±100 for the full control effect; nearly all actives have a fitted effect of over 40% in size
#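 Here, luciferase activity is measured as luminescence following an 8 min room-temperature reaction at 10 uM ATP, pH 7.2. Every library sample is titrated.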
# Casp1 inh: qHTS Assay for Allosteric/Competitive Inhibitors of Caspase-1. Caspase-1 enzyme, Ac-WEHD-AFC fluorogenic rate. Potency, µM (doses to about 57.5 µM), for inactives: at the highest dose activity change, negative = inhibition, hits mostly inhibitors. P29466. AID 900, 2007. hit rate 0.03% among 75,000;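 also: plate controls were vehicle for no effect and no substrate for full effect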
# Target sequence (P29466 120-297 limits assumed): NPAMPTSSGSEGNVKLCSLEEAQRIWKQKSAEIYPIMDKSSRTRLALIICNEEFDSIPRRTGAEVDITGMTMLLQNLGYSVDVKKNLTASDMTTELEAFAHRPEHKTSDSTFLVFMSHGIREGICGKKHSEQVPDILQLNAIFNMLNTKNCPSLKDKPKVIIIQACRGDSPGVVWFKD
# Target sequence (P29466 317-404 limits assumed): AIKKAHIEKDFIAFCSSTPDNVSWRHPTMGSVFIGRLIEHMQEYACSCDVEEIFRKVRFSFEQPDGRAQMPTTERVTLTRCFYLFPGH
# Starred values were filed as active, the others as inactive; u = inconclusive; x = no result shown; ! = a repeat was not active; [ ] = remark or other dose. Sampled rows, rich in hits. Any-hit rate of the full collection: about 2.5%. Unless noted, calls follow the shape of the dose curve; as a rule, active = well fitted curve in the direction sought with a large enough effect; inconclusive = small, poorly fitted or top-dose-only effect, or another doubt; inactive = no such curve, though single readings can be large; an effect the other way counts as inactive or inconclusive. Potency is read from the fitted curve at half-maximal effect.
SMILES,Caspase-7 inhib,IkB sig inh,p53ts 32C tox,p53ts 39C kill,FLuc inh,Casp1 inh
O=C1c2ccccc2C(=O)C1c1ccncc1,-2.0%,6.1%,3.16µM*,3.16µM*,7.94µM*,-2.3%
COc1ccccc1CNC(=O)c1cnc2sccn2c1=O,1.4%,-0.7%,-12.2%,21.7%,2.8%,-3.2%
Cc1cccc(S(=O)(=O)Nc2cccc(-c3ccc(N4CCCCC4)nn3)c2)c1,x,-3.1%,u,u,x,x
Nc1[nH]ncc1C(=O)Nc1cccc(C(F)(F)F)c1,-0.8%,-2.7%,2.6%,-15.6%,-0.3%,1.2%
COc1ccc(CCN(C)CCCOc2ccc(S(=O)(=O)c3[nH]c4ccccc4c3C(C)C)cc2)cc1OC,0.7%,u,25.1µM*,12.6µM*,0.8%,-5.1%
Cc1cc(C)n(-c2ccc(C(=O)Nc3ccccn3)cc2)n1,0.0%,u,12.6µM*,10µM*,12.6µM*,-0.5%
CCS(=O)(=O)c1ncc(Cl)c(C(=O)N2CCN(c3cccc(Cl)c3)CC2)n1,x,u,12.6µM*,2.51µM*,x,x
COc1ccc(C(=O)NC(=O)Nc2cc(C)ccn2)cc1,7.0%,12.2%,1.26µM*,1.26µM*,0.501µM*,0.0%
CCCCOc1ccc(-c2nnn(CCC(=O)N3CCOCC3)n2)cc1,-0.6%,1.0%,u,u,6.31µM*,-1.0%
Cc1ccc(-n2c(SCC(=O)NCc3ccccc3)nc3n[nH]c(C)c3c2=N)cc1Cl,x,-2.6%,5.9%,20µM*,x,x
C=CCNc1nc(-c2ccc(O)c(C(N)=O)c2)cs1,x,x,x,x,-1.2%[25.5 µM],x
O=S(=O)(Nc1cccc(-c2ccc(N3CCCCCC3)nn2)c1)c1ccccc1,x,-1.3%,u,u,x,x
CC(=O)c1ccc(NC(=O)c2ccn[nH]2)cc1,2.9%,1.3%,12.6µM*,10µM*,25.1µM*,-1.4%
Cn1c(=O)c2c(nc(N3CCOCC3)n2Cc2ccccc2F)n(C)c1=O,x,0.3%,4.4%,-1.3%,x,x
CCOc1ccc(-c2[nH]ncc2Oc2cccc(OC)c2)c(O)c1,-7.9%,6.3%,-23.3%,15.8µM*,-2.5%,-5.3%
CCc1ccc(-c2cn(-c3nc(C)cc(C)n3)c(=N)o2)cc1,-3.5%,u,12.2%,-13.7%,15.8µM*,-2.2%
c1ccc2oc(SCc3nc4ccccc4s3)nc2c1,-5.5%,u,-24.6%,-17.5%,15.8µM*,-10.9%
CC(=O)OC(C(=O)NCc1ccco1)c1cccnc1 (configuration not stated),-2.3%,u,-1.9%,6.4%,2.7%,-3.1%
C=CCNc1nc(-c2cc3ccccc3o2)cs1,x,x,14.1µM*,u,x,x
COCCCNC(=O)c1c(NC(=O)c2nc(S(C)(=O)=O)ncc2Cl)sc2c1CCCC2,x,-4.3%,11.3%,u,x,x
CCCN1Cc2cccc(C(=O)Nc3ccc(OC)c(OC)c3)c2C1=O,2.5%,-1.4%,12.3%,-1.4%,3.8%,1.2%
CN(C)c1ccc(NC(=O)Nc2cccc(Cl)c2)cc1,-0.9%,1.1%,-23.1%,u,10µM*,-2.4%
Cc1cc(C)c2c(=O)n(CC(=O)N3CCC(Cc4ccccc4)CC3)sc2n1,-5.6%,-0.5%,-1.2%,6.8%,-26.8%,1.6%
Cc1ccc2nc(-c3cc(NC(=O)COc4ccc(C)c(C)c4)ccc3Cl)oc2c1,x,1.6%,u,12.6µM*,x,x
O=C(CC1Oc2ccccc2NC1=O)NC1CC1 (configuration not stated),-1.4%,-0.2%,4.4%,3.3%,0.2%,-1.9%
Cc1ccnc(NC(=O)Nc2ccc(F)cc2)c1,0.2%,u,u,u,10µM*,-1.7%
